Results: paper PMC5540273 (PLoS ONE, 2017)
Where two headings read alike, the source gives them in different places.

Key:
[1] = system: FYN; conditions: concentration: 1 μM, replicates: in singlicate; n = 1
[2] = system: GAK; conditions: concentration: 1 μM, replicates: in singlicate; n = 1
[3] = system: T1, GCN2(Kin.Dom.2,S808G); conditions: concentration: 1 μM, replicates: in singlicate; n = 1
T1 construct: gene EIF2AK4

[4] = system: GRK1; conditions: concentration: 1 μM, replicates: in singlicate; n = 1
[5] = system: T2, GRK2; conditions: concentration: 1 μM, replicates: in singlicate; n = 1
T2 construct: gene ADRBK1

[6] = system: T3, GRK3; conditions: concentration: 1 μM, replicates: in singlicate; n = 1
T3 construct: gene ADRBK2

[7] = system: GRK4; conditions: concentration: 1 μM, replicates: in singlicate; n = 1
[8] = system: GRK7; conditions: concentration: 1 μM, replicates: in singlicate; n = 1
[9] = system: GSK3A; conditions: concentration: 1 μM, replicates: in singlicate; n = 1
[10] = system: GSK3B; conditions: n = 1
[11] = concentration: 1 μM, replicates: in singlicate
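Further: KINOMEscan kinase panel screen.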

Row | Compound | %Inh [1] | %Inh [2] | %Inh [3] | %Inh [4] | %Inh [5] | %Inh [6] | %Inh [7] | %Inh [8] | %Inh [9] | %Inh [10, 11] | %Inh ([10]; 1 µM)
1 | Cn1cc(-c2cnc(N)c3c(-c4ccc5c(c4)CCN5C(=O)Cc4ccccc4)csc23)cn1 [GSK2593074] | 25% | 11% | 91.2% | 0% | 0% | 0% | 7% | 6% | 5% | 0% | 
2 | CN(C)CCNS(=O)(=O)c1ccc(-c2ccnc3[nH]ccc23)cc1 [GSK977620] | 18% | 1% | 14% | 71% | 0% | 72% | 0% | 86% | 0% | 11% | 
3 | Cc1ccc(-c2ccc3occ(-c4ccc(S(C)=O)cc4)c3c2)nn1 (stereo not drawn) | 0% | 0% | 1% | 12% | 0% | 0% | 7% | 0% | 3% | 0% | 
4 | COC(=O)Nc1nc2ccc(Oc3ccc(NC(=O)Nc4cc(C(F)(F)F)ccc4F)cc3)cc2[nH]1.Cl [GW654607] | 54% | 0% | 6% | 0% | 0% | 0% | 11% | 0% | 4% | 9% | 
5 | CN(c1ccc(F)c(NC(=O)c2cccc(OC(C)(C)C#N)c2Cl)c1)c1ccc2nc(NC(=O)C3CC3)sc2n1 | 79% | 0% | 0% | 0% | 0% | 6% | 4% | 21% | 4% | 0% | 
6 | CCn1cnc2c(NCc3ccccc3)ncnc21 [SKF-96418] | 0% | 0% | 0% | 39% | 0% | 0% | 6% | 0% | 0% | 35% | 
7 | Cn1cc(-c2ccc3c(c2)CCN3C(=O)Cc2cc(F)cc(F)c2F)c2c(N)ncnc21 [GSK2634140] | 0% | 17% | 40% | 11% | 0% | 0% | 0% | 0% | 0% | 1% | 
8 | Fc1cc(Cl)ccc1Nc1ccnc2cc(-c3ccc(CN4CCSCC4)o3)ccc12 [GW560106] | 90.5% | 84% | 0% | 0% | 0% | 32% | 3% | 0% | 22% | 0% | 
9 | CN(c1ccc2c(c1)nc(NCc1ccccc1)n2C)c1ccnc(Nc2ccc(CS(C)(=O)=O)cc2)n1.Cl [GW811603] | 69% | 0% | 0% | 0% | 35% | 8% | 33% | 16% | 0% | 0% | 
10 | COc1cccc2c(-c3ccncc3)c(-c3ccc(F)cc3)nn12 [GW468513] | 27% | 83% | 18% | 0% | 0% | 38% | 0% | 0% | 4% | 3% | 
11 | Cc1cc(-c2ccnc(Nc3cccc(C#N)c3)n2)cc(C)c1O [GSK1440913] | 0% | 79% | 0% | 6% | 0% | 0% | 90.7% | 0% | 93.8% | 26% | 
12 | Cl.Cl.NC(CNC(=O)c1cc(Br)c(-c2ccnc3[nH]ccc23)s1)c1ccccc1 (stereo not drawn) [GSK1322949] | 17% | 85% | 0% | 3% | 39% | 70% | 76% | 75% | 0% | 3% | 
13 | O=C(Nc1n[nH]c2nc(-c3ccccc3O)ccc12)C1CC1 [SB-711880] | 0% | 0% | 26% | 49% | 0% | 0% | 28% | 12% | 87% |  | 53%
14 | CC(=O)Nc1cn2nc(Oc3cccc(NC(=O)c4cccc(C(F)(F)F)c4)c3)ccc2n1 | 96.7% | 0% | 37% | 0% | 0% | 0% | 1% | 0% | 20% | 0% | 
15 | COc1ccc(C)c(Nc2ccnc(Nc3ccc(-c4cnc[nH]4)cc3)n2)c1.Cl [GW784041] | 56% | 52% | 100% | 0% | 0% | 0% | 27% | 15% | 32% | 0% | 
